Assay in all cases: SPOT peptide array binding signal intensity (averaged, normalized) (arbitrary units (background-subtracted, floor 0; scale differs between SH3 domains)); higher = stronger binding of the SH3 domain to the peptide
For one test, the target named is SpBzz1-D2. The method, then:
(§1)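 GST-tagged SH3 domains from S. cerevisiae (Sc), A. gossypii (Ag), C. albicans (Ca) and S. pombe (Sp) were incubated at 10 ug/ml overnight at 4 C on cellulose SPOT membranes carrying 292 synthetic 15-mer peptides mined from the S. cerevisiae proteome (cysteines replaced by serines). Binding was detected with anti-GST antibody, HRP secondary and chemiluminescence, quantified with Genespotter, and reported as normalized spot intensities averaged over biological replicates.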

The target of another test is SpCyk3. The method, then:
as §1

Another test addresses SpHof1. The method, then:
as §1

Another test addresses SpHof1-2. The method, then: as §1
Another test concerns the target SpHof1-3. As to the method:
as §1

The next test addresses SpHse1. As to the method: as §1
In another test the target is SpLsb1. The method, then:
as §1

In another test the target is SpLsb4. As to the method: as §1
A further test addresses SpMyo1. The method, then:
as §1

For the next test, the target named is SpNbp2. As to the method:
as §1

Another test concerns the target SpPex13. The method, then: as §1
For another test, the target named is SpRvs167. The method, then:
as §1

A further test has as its target SpSla1-D1-D2. As to the method:
as §1

Another test addresses SpSla1-D3. The method, then:
as §1

Some results are limits rather than exact numbers.

B1: unnamed (peptide)
chain: AERNYAPRLPRRETS
Turning to B1, the “SPOT peptide array binding signal intensity” value is 4.5 in the test with SpBzz1-D2; 2 with SpCyk3; 49.2 in the test with SpHof1; 10.2 with SpHof1-2; 197 with SpHof1-3; 85.5 with SpHse1. In addition, the “SPOT peptide array binding signal intensity” value in the test with SpLsb1 was 177; with SpLsb4, 3100; with SpMyo1 it was 11.5; with SpNbp2, no more than 0; with SpPex13 it was 3.5; with SpRvs167 it was 1930. Besides, the “SPOT peptide array binding signal intensity” value with SpSla1-D1-D2 and with SpSla1-D3 was no more than 0 each time.

These data come from the supplement of paper PMC4466140.
